Data taken from PubChem BioAssay (NCI).
The panel holds about 83,000 compounds, 20% with a hit somewhere; the sample as a whole holds those more often.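 Plates (96-well) were seeded with cells, treated with compound at one concentration, and incubated for 48 hours before percent growth was determined.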 Unmarked numbers belong to inactive results. The source made the active and inactive calls. The calls were made as follows: active = growth percent below 10; inactive = the rest.

What was measured:
Assay in all cases: NCI-60 one-dose screen, 48 h (100 = growth as untreated, 0 = no growth, -100 = all killed)
Conditions in all cases: 10 µM unless noted
NCI-H23 lung = tested on: NCI-H23 lung
NCI-H226 lung = tested on: NCI-H226 lung
NCI-H322M lung = tested on: NCI-H322M lung
HOP-62 NSCLC = tested on: HOP-62 NSCLC
NCI-H460 lung = tested on: NCI-H460 lung
HOP-92 NSCLC = tested on: HOP-92 NSCLC
NCI-H522 lung = tested on: NCI-H522 lung
A549/ATCC NSCLC = tested on: A549/ATCC NSCLC
786-0 renal = tested on: 786-0 renal
COLO 205 colon = tested on: COLO 205 colon

Compound	growth (NCI-H23 lung)	growth (NCI-H226 lung) [%]	growth (NCI-H322M lung)	growth (HOP-62 NSCLC)	growth (NCI-H460 lung)	growth (HOP-92 NSCLC)	growth (NCI-H522 lung)	growth (A549/ATCC NSCLC)	growth (786-0 renal)	growth (COLO 205 colon)
Cc1cc2c(cc1C)N(C(=O)CCl)CC(=O)N2	55.7%	33.1	95%	73.4%	88.7%	93.4%	-81.7% (active)	88.1%	51.2%	-95.6% (active)
O=C(CSc1nnc(-c2cc(-c3ccccc3)nc3ccccc23)n1-c1ccccc1)Nc1ccc(C(=O)/C=C/c2ccc(Cl)cc2)cc1	96.1%	91.4	93.1%	93%	102%	82.1%	71.8%	84.4%	96.3%	99.6%
Fc1ccc2[nH]cc(-c3nc(-c4c[nH]c5ccncc45)cs3)c2c1	49.3%	68.6	-5.67% (active)	-73.6% (active)	-71.5% (active)	28.6%	-61.1% (active)	-41.7% (active)	-92.9% (active)	-72.9% (active)
CCOC(=O)c1nn(CC(O)c2ccccc2)c(NC(=O)Nc2cccc(F)c2)c1C (stereo not given)	108%	84.8	98.9%	104%	96.3%	99.8%	84.7%	87.9%	99.7%	106%
COc1ccc(C2=CN3CC=CC3CC2=O)cc1 (stereo not given)	97.8%	98	108%	91.1%	106%	107%	85.2%	87.4%	88.8%	102%
COc1ccc2c(c1)c(-c1nc(-c3c[nH]c4ncccc34)cs1)cn2CCCN1CCOCC1	56.6%	45.4	42.1%	28.9%	25.7%	27.9%	26.3%	42%	-24.3% (active)	-38.5% (active)
O=C(Nc1ncccc1OCc1ccccc1)NC1CCCCCC1	89.8%	73.8	88.2%	102%	93.5%	68.4%	72.6%	97.8%	89.6%	103%
COCCn1cc(-c2csc(-c3c[nH]c4ccc(Br)cc34)n2)c2cccnc21	32.3%	58	59.5%	45.4%	20.7%	2.14% (active)	-28.3% (active)	23.1%	-4.75% (active)	24.9%
CC1(C)CC(=O)c2c(nn(-c3ccc(Br)cc3)c2-c2cn(-c3ccccc3)nc2-c2cccnc2)C1	90.4%	98.4	93%	81.3%	97.5%	87.2%	85.6%	92.5%	100%	105%
COc1ccc(N2CCN(C(=O)c3sc4nc(C)c(Br)c(C)c4c3N)CC2)cc1	99.4%	74.2	88%	80%	105%	88.9%	89.2%	91.1%	99.7%	107%
COc1ccc2c(c1)c(-c1nc(-c3c[nH]c4ncccc34)cs1)cn2CCO	62.5%	36.5	47.6%	53.7%	46.3%	48.6%	36.8%	66.9%	59.5%	56.9%
Cc1ccc(S(=O)(=O)N2CCC(=O)c3ccccc32)cc1	85%	93.9	89.3%	80.8%	86.5%	80.8%	84%	102%	93.7%	76.4%
CCCCNC(=O)Oc1ccc(/C(=C(/C)Cc2ccc(OC)cc2)c2ccc(OCCN3CCCCCC3)cc2)cc1	85%	101	97.1%	85.6%	53.8%	53.3%	68.5%	68%	76.3%	57%
CN1CCN(CCCOc2cccc3nc(Nc4ccc(F)c(F)c4)ccc23)CC1	36%	56.2	-13.6% (active)	5.44% (active)	-26% (active)	0.0965% (active)	-58.6% (active)	3.54% (active)	-12.3% (active)	-82.1% (active)
O=C1c2ccccc2C(=O)C1c1ccc(Br)cc1	81.6%	103	122%	115%	102%	75.1%	96.9%	108%	93.9%	113%
COc1ccc(C(=O)c2cc3c(N)c(C(=O)Nc4ccccc4)sc3nc2C)cc1	36.1%	65.3	63%	44.8%	6.22% (active)	82.2%	9.62% (active)	31.1%	46.4%	7.64% (active)
O=C1c2cccc3cccc(c23)C(=O)N1C/C=C/c1ccc2c3c(cccc13)C(=O)N(CCO)C2=O	69.6%	58.3	62.9%	70.6%	72.6%	2.53% (active)	89.2%	81.2%	84.4%	68.3%
S=c1[nH]c(=S)c2c(-c3ccccc3)c(-c3ccccc3)oc2[nH]1	97.8%	92.7	118%	92.6%	108%	100%	97.5%	95.7%	103%	120%
CC1(C)N=C(N)N=C(N)N1c1cccc(CCc2ccccc2)c1	21.7%	48.1	45.8%	45%	16.1%	63.2%	21.4%	24.8%	30.8%	29.5%
O=C(CCl)NNc1nccc(Nc2ccc(S(=O)(=O)Nc3ccncc3)cc2)n1	40.5%	70.8	64.4%	83.2%	27.9%	37.3%	-42.9% (active)	71.5%	24.1%	82.2%
CCN1CCN(C(=O)[C@]23CC[C@@H](C)[C@H](C)[C@@H]2C2=CC[C@@H]4[C@@]5(C)C/C(=C/c6cccnc6)C(=O)C(C)(C)[C@@H]5CC[C@@]4(C)[C@]2(C)CC3)CC1	34.2%	47.8	65.7%	44.5%	7.51% (active)	56.9%	17.7%	32%	42.4%	11.5%
CCN1C(=O)N(CC)C2C1N=C(SCc1ccc(Cl)cc1)N2/N=C/C=C/c1ccccc1OC (stereo not given)	78.2%	75	97.1%	70%	85.6%	50.6%	34.1%	53.7%	86.2%	59.7%
COc1ccc(C2=NN(C(C)=O)C(c3cn(-c4ccccc4)nc3-c3ccc(Cl)cc3)C2)cc1 (stereo not given)	9.25% (active)	33.6	47.8%	-19.3% (active)	5.58% (active)	18.1%	47.5%	14.3%	-17.5% (active)	4.9% (active)
Cc1c(CC(=S)N2CCOCC2)nnn1-c1cccc(C(F)(F)F)c1	107%	107	109%	101%	103%	111%	89.6%	107%	110%	119%
CCN1CCN(c2cc(C)nc(N(CCNc3ccnc4cc(Cl)ccc34)Cc3ccc4c(c3)OCO4)n2)CC1	13.6%	47.7	28.3%	-14.3% (active)	8.38% (active)	44.6%	-81.7% (active)	2.91% (active)	-76.8% (active)	-89.5% (active)
